# Columns and labels:
# Test in all cases: DAPPL (digital affinity profiling via proximity ligation, sequencing); 10 mM Tris-HCl pH 7.5, 50 mM NaCl, 1 mM DTT, 4% glycerol, room temperature, 30 min; GST-TFs on glutathione beads, 16-mer random dsDNA library, 0.1% formaldehyde crosslink after washing; high values mean tight binding
# [1] = target: T1, FEV (Homo sapiens, UniProt Q99581 1-238); details: protein: recombinant; tags: N-terminal GST; dsDNA, one strand shown
# T1 sequence: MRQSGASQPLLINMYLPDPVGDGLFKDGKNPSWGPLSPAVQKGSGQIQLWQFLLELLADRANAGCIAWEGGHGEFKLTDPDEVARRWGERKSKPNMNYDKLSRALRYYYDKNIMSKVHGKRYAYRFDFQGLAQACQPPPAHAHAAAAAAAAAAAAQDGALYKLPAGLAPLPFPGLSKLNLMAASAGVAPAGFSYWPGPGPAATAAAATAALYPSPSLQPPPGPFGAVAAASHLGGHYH
# How it was run: (§1)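 Sequencing on an Illumina NextSeq500 followed washing, crosslinking with 0.1% formaldehyde, proximity ligation (BsaI/T4 ligase, 1 h, 37 °C) and PCR amplification of pools that had been incubated for 30 min at room temperature with 200 nmole of a random double-stranded 16-mer DNA library in Tris/NaCl/DTT/glycerol buffer. Each pool held DNA-barcoded human transcription factors, expressed in yeast as GST fusions and captured on glutathione beads, plus a tag-only sample. Binding signal is a hexamer's read frequency for a factor divided by its frequency in the tag-only sample.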
# [2] = target: ETV5 (Homo sapiens, UniProt P41161 1-510); details: protein: recombinant; tags: N-terminal GST; dsDNA, one strand shown
# How it was run: as §1
# [3] = target: HSF1 (Homo sapiens, UniProt Q00613 1-529); details: protein: recombinant; tags: N-terminal GST; chain copies: 3; dsDNA, one strand shown
# How it was run: as §1
# [4] = target: ELF4 (Homo sapiens, UniProt Q99607 1-663); details: protein: recombinant; tags: N-terminal GST; dsDNA, one strand shown
# How it was run: as §1
# [5] = target: T2, ELK4 (Homo sapiens, UniProt P28324-2 1-405); details: protein: recombinant; tags: N-terminal GST; dsDNA, one strand shown
# T2 sequence: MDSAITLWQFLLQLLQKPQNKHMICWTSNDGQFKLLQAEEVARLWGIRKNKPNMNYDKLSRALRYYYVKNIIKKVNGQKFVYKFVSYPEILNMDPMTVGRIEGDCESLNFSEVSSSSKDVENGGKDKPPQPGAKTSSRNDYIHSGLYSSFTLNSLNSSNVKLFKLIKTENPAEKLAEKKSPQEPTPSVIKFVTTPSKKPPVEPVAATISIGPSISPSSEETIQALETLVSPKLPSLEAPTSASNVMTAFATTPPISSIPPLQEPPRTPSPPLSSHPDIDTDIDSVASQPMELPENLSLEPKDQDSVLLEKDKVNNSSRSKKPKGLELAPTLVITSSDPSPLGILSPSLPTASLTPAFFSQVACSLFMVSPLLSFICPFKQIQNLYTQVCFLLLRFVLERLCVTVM
# How it was run: as §1
# [6] = target: T3, ETV2 (Homo sapiens, UniProt O00321 1-342); details: protein: recombinant; tags: N-terminal GST; dsDNA, one strand shown
# T3 sequence: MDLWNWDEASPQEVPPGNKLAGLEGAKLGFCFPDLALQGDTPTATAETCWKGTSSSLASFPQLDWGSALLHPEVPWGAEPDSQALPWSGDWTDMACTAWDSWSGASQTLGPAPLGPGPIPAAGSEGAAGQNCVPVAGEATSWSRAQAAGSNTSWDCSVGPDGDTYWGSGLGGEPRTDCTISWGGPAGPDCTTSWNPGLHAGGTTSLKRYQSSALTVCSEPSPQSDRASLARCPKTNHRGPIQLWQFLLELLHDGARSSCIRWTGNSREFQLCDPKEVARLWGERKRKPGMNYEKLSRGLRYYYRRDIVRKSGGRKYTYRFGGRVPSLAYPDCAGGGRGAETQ
# How it was run: as §1
# [7] = target: T4, ELF3 (Homo sapiens, UniProt P78545 1-371); details: protein: recombinant; tags: N-terminal GST; dsDNA, one strand shown
# T4 sequence: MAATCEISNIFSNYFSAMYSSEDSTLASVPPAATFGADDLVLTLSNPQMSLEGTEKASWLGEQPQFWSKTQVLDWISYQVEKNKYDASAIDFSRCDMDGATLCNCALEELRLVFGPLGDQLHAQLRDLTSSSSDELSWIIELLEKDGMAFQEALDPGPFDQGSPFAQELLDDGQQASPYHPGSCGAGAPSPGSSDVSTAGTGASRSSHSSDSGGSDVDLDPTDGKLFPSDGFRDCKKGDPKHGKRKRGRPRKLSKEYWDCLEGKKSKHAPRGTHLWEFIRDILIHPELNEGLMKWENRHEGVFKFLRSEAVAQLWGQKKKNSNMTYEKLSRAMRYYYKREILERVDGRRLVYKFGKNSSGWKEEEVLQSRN
# How it was run: as §1
# [8] = target: ETV1 (Homo sapiens, UniProt P50549 1-477); details: protein: recombinant; tags: N-terminal GST; dsDNA, one strand shown
# How it was run: as §1
# [9] = target: T5, ERF (Homo sapiens, UniProt P50548 1-548); details: protein: recombinant; tags: N-terminal GST; dsDNA, one strand shown
# T5 sequence: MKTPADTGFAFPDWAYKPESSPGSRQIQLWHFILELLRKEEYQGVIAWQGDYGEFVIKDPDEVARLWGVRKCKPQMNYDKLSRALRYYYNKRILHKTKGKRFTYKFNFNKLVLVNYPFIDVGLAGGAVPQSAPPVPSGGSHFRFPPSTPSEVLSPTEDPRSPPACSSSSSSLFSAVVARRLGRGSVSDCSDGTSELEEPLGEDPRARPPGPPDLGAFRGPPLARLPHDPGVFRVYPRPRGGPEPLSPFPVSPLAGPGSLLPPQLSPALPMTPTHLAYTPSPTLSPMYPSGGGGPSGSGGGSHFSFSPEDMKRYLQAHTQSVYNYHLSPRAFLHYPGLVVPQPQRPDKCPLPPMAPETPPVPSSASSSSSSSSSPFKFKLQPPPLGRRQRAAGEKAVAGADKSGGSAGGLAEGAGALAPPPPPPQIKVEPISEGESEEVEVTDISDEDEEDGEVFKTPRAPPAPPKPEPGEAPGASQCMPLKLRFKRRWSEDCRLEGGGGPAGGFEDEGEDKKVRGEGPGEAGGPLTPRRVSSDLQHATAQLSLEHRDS
# How it was run: as §1
# [10] = target: T6, ETV3L (Homo sapiens, UniProt Q6ZN32 1-361); details: protein: recombinant; tags: N-terminal GST; dsDNA, one strand shown
# T6 sequence: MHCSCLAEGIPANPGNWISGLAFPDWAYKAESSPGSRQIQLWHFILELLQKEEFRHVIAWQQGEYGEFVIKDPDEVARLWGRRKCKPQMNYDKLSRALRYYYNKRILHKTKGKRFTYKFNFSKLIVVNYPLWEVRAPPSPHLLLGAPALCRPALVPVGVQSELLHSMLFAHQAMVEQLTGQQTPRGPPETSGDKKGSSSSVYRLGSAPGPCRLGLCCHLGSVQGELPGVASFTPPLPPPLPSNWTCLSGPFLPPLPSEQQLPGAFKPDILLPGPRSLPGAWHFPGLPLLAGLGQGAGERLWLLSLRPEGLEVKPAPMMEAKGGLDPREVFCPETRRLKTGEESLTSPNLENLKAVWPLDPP
# How it was run: as §1
# [11] = target: T7, ETS2 (Homo sapiens, UniProt P15036 1-469); details: protein: recombinant; tags: N-terminal GST; dsDNA, one strand shown
# T7 sequence: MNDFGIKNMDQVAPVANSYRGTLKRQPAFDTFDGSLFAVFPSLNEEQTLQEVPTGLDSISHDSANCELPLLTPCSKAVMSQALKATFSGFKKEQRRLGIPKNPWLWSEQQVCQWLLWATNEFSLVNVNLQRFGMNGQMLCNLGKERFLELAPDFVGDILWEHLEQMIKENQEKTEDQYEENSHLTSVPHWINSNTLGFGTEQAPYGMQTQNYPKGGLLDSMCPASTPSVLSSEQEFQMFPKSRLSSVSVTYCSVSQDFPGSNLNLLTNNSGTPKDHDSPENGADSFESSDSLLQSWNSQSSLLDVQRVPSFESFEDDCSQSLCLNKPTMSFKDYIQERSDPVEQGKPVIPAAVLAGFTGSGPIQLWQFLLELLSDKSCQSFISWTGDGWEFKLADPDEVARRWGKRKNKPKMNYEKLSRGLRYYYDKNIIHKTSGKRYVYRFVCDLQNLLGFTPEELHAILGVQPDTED
# How it was run: as §1
# [12] = target: T8, SPDEF (Homo sapiens, UniProt O95238 1-335); details: protein: recombinant; tags: N-terminal GST; dsDNA, one strand shown
# T8 sequence: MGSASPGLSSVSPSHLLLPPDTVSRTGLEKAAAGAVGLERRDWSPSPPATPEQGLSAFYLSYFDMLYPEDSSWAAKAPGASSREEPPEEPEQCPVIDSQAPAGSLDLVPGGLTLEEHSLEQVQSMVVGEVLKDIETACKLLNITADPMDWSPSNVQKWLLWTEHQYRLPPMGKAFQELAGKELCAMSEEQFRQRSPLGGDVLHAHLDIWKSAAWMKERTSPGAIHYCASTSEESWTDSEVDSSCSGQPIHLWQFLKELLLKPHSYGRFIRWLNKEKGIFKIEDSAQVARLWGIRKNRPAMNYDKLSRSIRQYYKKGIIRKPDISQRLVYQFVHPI
# How it was run: as §1
# [13] = target: T9, ETV7 (Homo sapiens, UniProt Q9Y603 1-341); details: protein: recombinant; tags: N-terminal GST; dsDNA, one strand shown
# T9 sequence: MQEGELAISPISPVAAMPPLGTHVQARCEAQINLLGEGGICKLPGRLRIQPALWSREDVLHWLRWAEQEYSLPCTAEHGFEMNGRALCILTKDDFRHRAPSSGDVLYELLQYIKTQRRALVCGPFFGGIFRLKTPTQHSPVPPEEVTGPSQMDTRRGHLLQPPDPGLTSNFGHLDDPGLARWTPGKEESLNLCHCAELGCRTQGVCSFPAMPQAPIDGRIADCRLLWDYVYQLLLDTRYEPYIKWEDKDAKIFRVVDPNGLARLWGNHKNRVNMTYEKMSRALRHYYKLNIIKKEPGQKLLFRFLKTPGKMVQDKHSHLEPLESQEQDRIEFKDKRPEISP
# How it was run: as §1
# [14] = target: T10, ELF5 (Homo sapiens, UniProt Q9UKW6-2 1-255); details: protein: recombinant; tags: N-terminal GST; dsDNA, one strand shown
# T10 sequence: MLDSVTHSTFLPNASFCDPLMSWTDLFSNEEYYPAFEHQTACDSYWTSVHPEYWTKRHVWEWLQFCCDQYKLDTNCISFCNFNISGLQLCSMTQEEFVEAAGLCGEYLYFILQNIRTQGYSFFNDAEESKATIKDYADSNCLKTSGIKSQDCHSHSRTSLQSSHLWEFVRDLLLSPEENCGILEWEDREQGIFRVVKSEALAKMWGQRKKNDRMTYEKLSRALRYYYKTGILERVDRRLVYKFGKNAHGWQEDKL
# How it was run: as §1
# [15] = target: T11, ETV3 (Homo sapiens, UniProt P41162-2 1-143); details: protein: recombinant; tags: N-terminal GST; dsDNA, one strand shown
# T11 sequence: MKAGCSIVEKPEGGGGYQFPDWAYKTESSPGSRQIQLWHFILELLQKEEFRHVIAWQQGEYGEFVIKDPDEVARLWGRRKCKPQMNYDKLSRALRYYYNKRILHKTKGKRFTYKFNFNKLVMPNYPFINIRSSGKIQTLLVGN
# How it was run: as §1
# [16] = target: ETV6 (Homo sapiens, UniProt P41212 1-452); details: protein: recombinant; tags: N-terminal GST; dsDNA, one strand shown
# How it was run: as §1
# Chain of ETV5 (P41161 whole entry): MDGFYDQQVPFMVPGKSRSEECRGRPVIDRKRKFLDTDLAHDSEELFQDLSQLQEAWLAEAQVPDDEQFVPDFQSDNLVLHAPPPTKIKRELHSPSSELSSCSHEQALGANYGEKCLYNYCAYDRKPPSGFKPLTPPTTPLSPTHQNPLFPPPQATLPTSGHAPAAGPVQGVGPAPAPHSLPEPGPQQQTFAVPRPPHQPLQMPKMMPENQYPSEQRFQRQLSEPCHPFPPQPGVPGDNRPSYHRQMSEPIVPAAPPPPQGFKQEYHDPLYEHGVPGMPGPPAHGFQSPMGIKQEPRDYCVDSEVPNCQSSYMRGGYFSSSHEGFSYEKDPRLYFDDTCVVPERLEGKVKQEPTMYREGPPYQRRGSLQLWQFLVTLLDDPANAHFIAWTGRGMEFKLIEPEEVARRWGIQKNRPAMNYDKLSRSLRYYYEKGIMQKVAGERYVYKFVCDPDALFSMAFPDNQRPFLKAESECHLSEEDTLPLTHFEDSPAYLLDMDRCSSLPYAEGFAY
# Chain of HSF1 (Q00613 whole entry): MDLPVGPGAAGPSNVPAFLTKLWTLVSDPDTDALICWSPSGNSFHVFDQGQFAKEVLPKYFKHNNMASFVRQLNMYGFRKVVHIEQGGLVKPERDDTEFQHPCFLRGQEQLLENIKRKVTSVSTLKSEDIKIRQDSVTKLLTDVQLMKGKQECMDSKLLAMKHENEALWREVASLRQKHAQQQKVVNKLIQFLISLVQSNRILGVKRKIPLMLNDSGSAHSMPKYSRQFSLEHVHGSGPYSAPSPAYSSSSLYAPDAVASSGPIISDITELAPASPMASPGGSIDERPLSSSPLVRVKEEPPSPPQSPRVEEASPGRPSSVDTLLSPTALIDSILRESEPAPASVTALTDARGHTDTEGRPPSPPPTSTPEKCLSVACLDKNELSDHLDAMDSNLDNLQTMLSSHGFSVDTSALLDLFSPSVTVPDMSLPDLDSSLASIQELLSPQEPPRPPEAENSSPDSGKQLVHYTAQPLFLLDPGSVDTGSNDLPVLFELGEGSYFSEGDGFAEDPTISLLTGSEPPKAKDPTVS
# Chain of ELF4 (Q99607 whole entry): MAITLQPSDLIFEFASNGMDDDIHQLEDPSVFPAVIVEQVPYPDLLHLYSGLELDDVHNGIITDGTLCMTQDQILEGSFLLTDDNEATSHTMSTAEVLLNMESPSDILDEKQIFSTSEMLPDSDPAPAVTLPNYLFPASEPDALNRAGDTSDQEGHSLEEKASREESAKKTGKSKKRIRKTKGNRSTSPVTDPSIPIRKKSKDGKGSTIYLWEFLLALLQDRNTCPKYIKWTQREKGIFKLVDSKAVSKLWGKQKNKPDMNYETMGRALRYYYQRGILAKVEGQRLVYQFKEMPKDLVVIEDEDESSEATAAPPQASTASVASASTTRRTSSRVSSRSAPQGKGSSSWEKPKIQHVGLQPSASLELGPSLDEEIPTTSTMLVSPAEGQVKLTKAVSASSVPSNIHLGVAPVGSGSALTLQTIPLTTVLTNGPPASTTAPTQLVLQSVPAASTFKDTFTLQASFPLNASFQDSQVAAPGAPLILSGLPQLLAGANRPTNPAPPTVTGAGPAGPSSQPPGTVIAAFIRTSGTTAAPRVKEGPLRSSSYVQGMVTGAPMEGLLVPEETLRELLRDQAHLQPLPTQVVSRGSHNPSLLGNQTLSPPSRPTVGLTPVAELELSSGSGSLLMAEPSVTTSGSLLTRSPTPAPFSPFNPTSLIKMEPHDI
# Chain of ETV1 (P50549 whole entry): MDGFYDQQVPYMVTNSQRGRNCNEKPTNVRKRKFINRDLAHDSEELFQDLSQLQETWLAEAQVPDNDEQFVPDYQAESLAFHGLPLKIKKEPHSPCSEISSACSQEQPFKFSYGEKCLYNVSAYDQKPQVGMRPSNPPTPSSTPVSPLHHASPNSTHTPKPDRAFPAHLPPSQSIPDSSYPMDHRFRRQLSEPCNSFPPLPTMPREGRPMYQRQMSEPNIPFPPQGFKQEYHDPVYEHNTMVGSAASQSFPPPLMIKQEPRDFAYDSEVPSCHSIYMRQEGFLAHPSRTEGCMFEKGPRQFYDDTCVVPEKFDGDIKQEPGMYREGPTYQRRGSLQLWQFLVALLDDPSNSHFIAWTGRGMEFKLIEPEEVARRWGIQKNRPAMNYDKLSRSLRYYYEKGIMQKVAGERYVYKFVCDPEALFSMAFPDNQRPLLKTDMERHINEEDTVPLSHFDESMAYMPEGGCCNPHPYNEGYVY
# Chain of ETV6 (P41212 whole entry): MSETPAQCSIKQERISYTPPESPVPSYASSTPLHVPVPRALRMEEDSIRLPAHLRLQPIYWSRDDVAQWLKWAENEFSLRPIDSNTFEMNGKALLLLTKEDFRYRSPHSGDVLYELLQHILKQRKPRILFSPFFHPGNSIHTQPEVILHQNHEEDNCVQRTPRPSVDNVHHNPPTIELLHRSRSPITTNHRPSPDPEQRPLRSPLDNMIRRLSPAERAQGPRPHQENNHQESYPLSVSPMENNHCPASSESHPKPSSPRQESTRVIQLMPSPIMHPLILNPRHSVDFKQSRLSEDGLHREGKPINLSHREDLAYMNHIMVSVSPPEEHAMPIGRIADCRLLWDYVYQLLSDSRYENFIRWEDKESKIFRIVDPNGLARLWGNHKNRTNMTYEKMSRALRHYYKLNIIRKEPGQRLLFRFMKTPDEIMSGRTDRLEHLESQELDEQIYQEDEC
sequence,measurement,setting,value
ACTGTT,binding signal,[1],"1.1 fold enrichment (6-mer frequency, TF over GST control)"
same,binding signal,[2],"1.1 fold enrichment (6-mer frequency, TF over GST control)"
same,binding signal,[3],"1.03 fold enrichment (6-mer frequency, TF over GST control)"
same,binding signal,[4],"1.2 fold enrichment (6-mer frequency, TF over GST control)"
same,binding signal,[5],"1.09 fold enrichment (6-mer frequency, TF over GST control)"
same,binding signal,[6],"1.23 fold enrichment (6-mer frequency, TF over GST control)"
same,binding signal,[7],"1.03 fold enrichment (6-mer frequency, TF over GST control)"
same,binding signal,[8],"1.12 fold enrichment (6-mer frequency, TF over GST control)"
same,binding signal,[9],"1.19 fold enrichment (6-mer frequency, TF over GST control)"
same,binding signal,[10],"1.09 fold enrichment (6-mer frequency, TF over GST control)"
same,binding signal,[11],"1.13 fold enrichment (6-mer frequency, TF over GST control)"
same,binding signal,[12],"1.04 fold enrichment (6-mer frequency, TF over GST control)"
same,binding signal,[13],"1.01 fold enrichment (6-mer frequency, TF over GST control)"
same,binding signal,[14],"1.22 fold enrichment (6-mer frequency, TF over GST control)"
same,binding signal,[15],"1.2 fold enrichment (6-mer frequency, TF over GST control)"
same,binding signal,[16],"1.2 fold enrichment (6-mer frequency, TF over GST control)"
